Data reported in PubChem BioAssay (NCI).
About 83,000 compounds went through this panel and 20% of them were active in at least one assay; those are over-represented in the sample as a whole.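 Cells were grown in 96-well plates and exposed to the test compound at a single concentration for 48 hours; results are reported as percent growth, with values below 10 considered active.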 A number with no mark means an inactive call. Activity calls are given as the source filed them.

How the values were obtained:
Assay in all cases: NCI-60 one-dose screen, 48 h (100 = growth as untreated, 0 = no growth, -100 = all killed)
Settings in all cases: 10 µM
[1] = test system: HCT-15 colon
[2] = test system: HT29 colon
[3] = test system: SNB-75 CNS
[4] = test system: SNB-19 CNS
[5] = test system: U251 CNS
[6] = test system: PC-3 prostate
[7] = test system: SK-MEL-5 melanoma
[8] = test system: UACC-62 melanoma
[9] = test system: LOX IMVI melanoma
[10] = test system: SK-MEL-28 melanoma
[11] = test system: SK-MEL-2 melanoma
[12] = test system: EKVX NSCLC
[13] = test system: SN12C renal
[14] = test system: UO-31 renal
[15] = test system: TK-10 renal
[16] = test system: ACHN renal
[17] = test system: CAKI-1 renal
[18] = test system: A498 renal
[19] = test system: CCRF-CEM leukemia
[20] = test system: MOLT-4 leukemia

| Structure (SMILES) | growth [1] | growth [2] | growth [3] | growth [4] | growth [5] | growth [6] | growth [7] | growth [8] | growth [9] | growth [10] | growth [11] | growth [12] | growth [13] | growth [14] | growth [15] | growth [16] | growth [17] | growth [18] | growth [19] | growth [20] |
| --- | --- | --- | --- | --- | --- | --- | --- | --- | --- | --- | --- | --- | --- | --- | --- | --- | --- | --- | --- | --- |
| COc1ccc(/C(=C/c2cc(OC)c(OC)cc2[N+](=O)[O-])C(=O)O)cc1 | 107% | 109% | 93.8% | 106% | 107% | 99.2% | 110% | 106% | 97.1% | 116% | 107% | 105% | 104% | 83% | 118% | 108% | 96.1% | 105% | 98.6% | 103% |
| C#CCNCCCN1C(=O)c2ccc3c4c(ccc(c24)C1=O)C(=O)N(CCCNCC#C)C3=O | -82.3% (active) | -8.76% (active) | -98.7% (active) | -88.6% (active) | -76.6% (active) | -28% (active) | -98.7% (active) | -75.8% (active) | -94.4% (active) | -81.8% (active) | -21.5% (active) | -79.3% (active) | -97.7% (active) | -62.1% (active) | -11.3% (active) | -33.1% (active) | -77.9% (active) | -96.2% (active) | -0.672% (active) | -13.1% (active) |
| N#CC1C=Cc2c(ccc3ccccc23)N1C(=O)c1ccccc1 (centres undefined) | 20.6% | 8.15% (active) | 22% | 43.3% | 24% | 32.6% | 12.7% | 37.7% | 27.5% | 48.9% | 40.7% | 17.3% | 39.1% | 38.2% | 52.8% | 42.7% | 20.6% | -7.88% (active) | 20.3% | 18.9% |
| CCCCCN(CCCCC)C(C)C(O)c1ccc2cc(Cl)c3ccccc3c2c1 (centres undefined) | 93.1% | 55.5% | 93.8% | 104% | 90% | 80.6% | 89.9% | 88.2% | 94.3% | 108% | 87% | 102% | 89.6% | 70.6% | 94.8% | 102% | 87.4% | 83.1% | 92.2% | 98.6% |
| COc1cc(Cn2c(-c3ccccc3)cc3c2-c2oncc2CC3)cc(OC)c1 | 15.3% | -8.38% (active) | 19.5% | 34.8% | 18% | 19.2% | 5.07% (active) | 31.6% | 27.3% | 50.1% | 22.3% | 43.7% | 24.3% | 9.92% (active) | 57.4% | 34.7% | 18% | -14.7% (active) | 11.3% | 12.2% |
| CC(=O)Nc1ccc2c(c1)C(N1CC3CCC(CC3)C1)c1ccccc1-2 (centres undefined) | 53.3% | 75.1% | 88.6% | 107% | 77.7% | 34.8% | 49.3% | 60.5% | 93.3% | 108% | 96.7% | 88.5% | 86.8% | 66.7% | 113% | 93% | 70.9% | 78.5% | – | 63.5% |
| O=C(O)c1ccccc1C(=O)c1cccc2c(F)cccc12 | 104% | 115% | 86.2% | 98.3% | 98.7% | 92.5% | 108% | 97.7% | 92.8% | 111% | 103% | 108% | 100% | 87.1% | – | 98.2% | 104% | 130% | 92.3% | 93.1% |
| COc1ccc(-c2nnc(N3CCN(C(=O)CN4CCN(c5ccc(Cl)cc5)CC4)CC3)nc2-c2ccc(OC)cc2)cc1 | 76.8% | 37.3% | 81.4% | 94.7% | 80.3% | 25.6% | 51% | 58.8% | 75.9% | 86.7% | 65.7% | 45.4% | 57.5% | – | 90.6% | 85% | – | 73.7% | 47.2% | 8.77% (active) |
| C/C(=N\NC(=O)c1sc(=S)n(C)c1N)c1cc2ccccc2o1 | 48% | 36.6% | 53% | 89.9% | 56.5% | 45.5% | 43.1% | 71.3% | 25.6% | 71.8% | 74.4% | 64.8% | 72.2% | – | 56.6% | 59.7% | 50% | 33.3% | 51.2% | 35.7% |
| O=C(Nc1cccc([N+](=O)[O-])c1)NN1CCCCCC1 | 90.4% | 107% | 105% | 95.6% | 87.2% | 83.1% | 96% | 76.2% | 97.2% | 112% | 105% | 81.3% | 96.5% | 92.5% | 105% | 94.6% | 96.2% | 77.3% | 86.1% | 106% |
| COc1cc(-c2n/c(=C\c3c(O)[nH]c4ccccc34)cc3c2=Nc2ccccc2-3)cc(OC)c1OC | 14.3% | 4.2% (active) | 5.55% (active) | 37.7% | 12.5% | 30.2% | 2.12% (active) | 40% | 25.8% | 42.8% | 35.6% | 45.8% | 34.3% | 33.9% | 57.9% | 37.2% | 29.5% | -16.3% (active) | – | -13.5% (active) |
| C=CCNCCCN1C(=O)c2ccc3c4c(ccc(c24)C1=O)C(=O)N(CCCNCC=C)C3=O | -72.4% (active) | -17.1% (active) | -98.2% (active) | -91.2% (active) | -73.9% (active) | -15.5% (active) | -99.3% (active) | -80.4% (active) | -77.5% (active) | -76.3% (active) | -35.6% (active) | -78.7% (active) | -77.7% (active) | -44.3% (active) | -3.01% (active) | -9.77% (active) | -42.8% (active) | -71% (active) | – | -3.33% (active) |
| O=C1c2cc(Cl)ccc2-c2c(O)cc(Cl)cc21 | 81.6% | 95.1% | 81.2% | 59.8% | 55.5% | 78% | 53% | 85% | 52% | 106% | 62.3% | 72.1% | 72.2% | 49.6% | 114% | 66% | 90.7% | 109% | – | 47.3% |
| CC1(C)CCc2cc(-c3ccn(S(=O)(=O)c4ccc(Cl)cc4)n3)ccc2O1 | 91.3% | 70.9% | 92.3% | 100% | 74.2% | 56.8% | 47.2% | 75% | 72.2% | 94.7% | 92.2% | 54.5% | 72.8% | 75.6% | – | 89.4% | 64.3% | 70.8% | 64.2% | 65.4% |
| O=C1/C(=C/c2cccs2)CCC/C1=C\c1cccs1 | 78.9% | 73.9% | 110% | 105% | 83.8% | 89.6% | 83% | 77% | 92.4% | 102% | 95.8% | 74% | 103% | 75.9% | – | 101% | 87.4% | 74.8% | 80.9% | 89.1% |
| O=CNc1c(Cl)cc2c(c1Cl)Cc1cc([N+](=O)[O-])ccc1-2 | 29.3% | 58.4% | 65.6% | 87.5% | 78.1% | 40.2% | 5.14% (active) | 48.8% | 55.7% | 106% | 38.1% | 30.7% | 80.6% | 71.7% | 90.3% | 68.7% | 82.1% | 85.9% | – | 33% |
